Measurements taken from the supplement of paper PMC6555819.

How the values were obtained:
Experiment in all cases: PBM binding z-score (relative to random genomic background probes); higher = stronger binding; sequences stand for … in GC…GCGATTGACAGCGTAGAATGAAGG
[1] = test system: FXR:RXRa (NR concentration 270 nM, RXRa partner concentration 90 nM)
Method in brief: (§1)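 Each nuclear receptor dimer, without ligand, was incubated for 1 h on custom Agilent 4×180K protein-binding microarrays. Binding was detected with antibodies against each partner (one per run), and scanned fluorescence was regression-normalized. The binding z-scores are referenced to random human genomic background probes.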

[2] = test system: LXRa:RXRa (NR concentration 270 nM, RXRa partner concentration 90 nM)
Method in brief: as §1

[3] = test system: LXRa homodimer (NR concentration 270 nM)
Method in brief: as §1

[4] = test system: LXRb:RXRa (NR concentration 270 nM, RXRa partner concentration 90 nM)
Method in brief: as §1

[5] = test system: LXRb homodimer (NR concentration 270 nM)
Method in brief: as §1

[6] = test system: PPARa:RXRa (NR concentration 270 nM, RXRa partner concentration 90 nM)
Method in brief: as §1

[7] = test system: PPARg:RXRa (NR concentration 180 nM, RXRa partner concentration 90 nM)
Method in brief: as §1

[8] = test system: PPARg:RXRa 270nM:90nM, anti-RXR (NR concentration 270 nM, RXRa partner concentration 90 nM)
Method in brief: as §1

[9] = test system: PPARg:RXRa 30nM:10nM, anti-RXR (NR concentration 30 nM, RXRa partner concentration 10 nM)
Method in brief: as §1

[10] = test system: PPARg:RXRa 90nM:30nM, anti-RXR (NR concentration 90 nM, RXRa partner concentration 30 nM)
Method in brief: as §1

Sequence | PBM binding z-score [1] | PBM binding z-score [2] | PBM binding z-score [3] | PBM binding z-score [4] | PBM binding z-score [5] | PBM binding z-score [6] | PBM binding z-score [7] | PBM binding z-score [8] | PBM binding z-score [9] | PBM binding z-score [10]
ATATGTAGGTTATCGGGTCATCCAGTTTGCGCAT | 3.4 | 3.29 | 1.73 | 3.26 | 1.22 | 5.15 | 7.35 | 6.27 | 3.9 | 5.79
GGAACGAGGGCAAAGTTGATGGCATCTGTCGACG | 1.36 | 1.13 | -0.0159 | 0.949 | -0.264 | 4.09 | 6.37 | 6.89 | 5.45 | 6.81
CTCGAAAGGTCGGTTGTGGTGAGTATACGGATAA | 2.01 | 1.54 | 0.263 | 1.67 | 0.416 | 2.29 | 0.242 | 0.949 | -0.0875 | 0.394
TCTGCTAGGTCAGTCGGTCAGCTAACGAGCTGCC | 1.18 | 0.763 | -0.313 | 0.432 | 0.0608 | 1.92 | 1.25 | 2.34 | 1.11 | 1.44
TCATACAGGTAAACAGGTGAAAGTCCGTAAGTTA | 0.989 | 1.11 | 0.506 | 1.2 | 0.202 | 2.18 | 1.6 | 3.16 | 4.13 | 3.71
CCTTACGGGTCAATGACAGGTTATAGCATTTGGA | 6.33 | 4.45 | 1.11 | 3.68 | 0.333 | 5.07 | 3.44 | 3.62 | 1.13 | 2.5
CCTCGGAGGACAGAATGTCAGAGCTGTCCGCTTT | -0.31 | -0.467 | -0.713 | -1.01 | -0.428 | -0.27 | -0.416 | -0.901 | -0.655 | -1.09
AATACAGGGTTATCGTAGGCCAGAGTACGCACAG | 1.75 | 5.85 | 0.204 | 2.68 | 0.3 | 2.55 | 1.75 | 1.35 | 0.668 | 0.954
CGAACTAGGTCAGAATAGGACAGTGAAGGATGAT | 1.39 | 0.992 | -0.0335 | 0.45 | -0.693 | 3.02 | 5.03 | 4.31 | 1.81 | 3.36
TTACCACGGTGAAAGGTCGTTGATGCACGCCTTG | 1.82 | 1.94 | 0.347 | 1.79 | -0.318 | 4.03 | 6.35 | 6.53 | 5.02 | 6.87
TCGAGTAGGTTAGTCGGGGCAATCAGCCAACATA | 0.297 | -0.165 | -0.263 | 0.224 | -1.01 | 0.796 | 0.0628 | 0.946 | 1.01 | 0.797
CGTCCAAGGTCGGAGAGGTCAGTGAATGCCGAGT | 2.9 | 3.06 | 1.09 | 2.53 | -0.761 | 3.1 | 0.524 | 2.01 | 0.133 | 1.16
TTGCCTAGGTCATGCGGGCCAGTATAGTGTCGGC | 4.05 | 2.72 | 0.0559 | 1.52 | -0.792 | 3.42 | 2.01 | 2.28 | -0.182 | 1.06
GGATCGAGGGCATTCGAGTTGATAGCATGGCGAT | 0.788 | 1.56 | -0.155 | -0.0829 | -0.428 | 1.47 | 0.73 | 0.681 | -0.121 | 0.313
CCTCGGAGGACAGAAGGTCAGAGCGGTCCGCTTT | 1.42 | 1.8 | 0.0694 | 0.843 | -0.863 | 1.78 | -0.185 | 0.642 | -0.618 | 0.0661
TCTATTAGTTGATTAGGGCAACCCAAACAGCGGA | 0.851 | 0.543 | 0.334 | 0.826 | 0.771 | 1.09 | 0.509 | 1.97 | 3.86 | 2.89
TAGGCTAGGTCATGCGGGCCAGTATAGTGTCGGC | 3.97 | 2.69 | 0.422 | 1.26 | 0.000142 | 3.1 | 2.29 | 2.28 | 0.305 | 1.33
TGTCAAAGTTCAAAGGTAACTTAAGTATCCACAC | 7.43 | 6.57 | 4.91 | 5.29 | 1.88 | 5.97 | 9.03 | 7.64 | 5.83 | 7.46
CTCGAAAGGTCGTGCTCAGGTGAGGATACCAAAC | 5.21 | 3.76 | 0.268 | 3.22 | -0.12 | 4.86 | 2.79 | 4.04 | 0.853 | 2.43
TCGAGTAGGTTAGGGGCATCCAGAATGGCGTCGA | 0.419 | 0.286 | -0.391 | 0.913 | -0.812 | 1.38 | 0.651 | 2.05 | 1.32 | 1.8
TCGATTAGTTGATTAGGGCAACCGAAACAGCGGA | -1.31 | -0.186 | -0.313 | 0.118 | -0.308 | 0.322 | 0.147 | 1.25 | 2.88 | 2.19
CCTTACGGGTCACTGACTGGTTATAGCATTTGGA | 5.56 | 3.75 | 0.422 | 3.15 | -0.0702 | 4.99 | 4.13 | 4.14 | 1.38 | 2.81
GCTGCTAGGTCATCTGATGGTCAGCTAAAGCTCG | 3.98 | 3.02 | 0.182 | 2.03 | 0.0879 | 3.39 | 1.96 | 2.82 | 0.263 | 1.59
CGTCCAAGGTCAGCAGGTCAGTCAAAGCGACGTG | 5.86 | 4.15 | 0.724 | 3.27 | -0.456 | 4.84 | 4.14 | 4.59 | 0.878 | 3.11
CCTTACGCGTCACGAGGTTATAGCACGACGAGCG | 0.529 | 0.868 | 0.107 | 0.95 | 0.329 | 1.44 | 1.08 | 0.331 | -0.172 | -0.00609

Sequence | PBM binding z-score [1] | PBM binding z-score [2] | PBM binding z-score [3] | PBM binding z-score [4] | PBM binding z-score [5] | PBM binding z-score [6] | PBM binding z-score [7] | PBM binding z-score [8] | PBM binding z-score [9] | PBM binding z-score [10]
CCTAGCTGGTCAAGGTCACACACGCTATAGGTAC | 4.92 | 3.91 | 1.74 | 3.43 | 0.392 | 4.23 | 2.76 | 3.05 | 0.699 | 1.94
GCTTGTAAATCAAGGTTAAGAAAGACTAAGCTAA | 0.61 | 1.71 | 0.223 | 0.926 | -0.355 | 1.56 | 0.214 | 0.467 | 0.122 | 0.622
CGAACTAGGTCATTGACAGTACAGTGAATAGTAA | 4.63 | 2.68 | 0.32 | 2.02 | 0.232 | 4.98 | 7.68 | 6.38 | 3.77 | 5.67
GCTTGTAGATGAAGGTTAAGAAAGACTAAGCTAA | -0.515 | 0.357 | -0.563 | -0.0135 | -0.789 | 0.816 | 0.15 | 0.943 | -0.144 | 0.254
ACTAGTTGGTCAGCTGAGGTCACAAACAATTCGG | 2.51 | 2.67 | 2.22 | 3.43 | 0.432 | 3.72 | 1.41 | 2.05 | 0.167 | 1.14
ATACCAAGGTGATGGTGAGGTCGTTGATACTAAC | 0.921 | 0.64 | 0.268 | 1.09 | -0.372 | 1.56 | 0.532 | 0.222 | 0.0287 | 0.21
TCTTGTAGATCAAGCAGTTTAAGAAAGCCTGAGT | 0.227 | 0.026 | -0.29 | 0.14 | -0.263 | 0.321 | -0.75 | 1.11 | 2.54 | 2.03
CCTACTGGGCCAAGGTCATTTATCAGTCAAAGCA | 3 | 3 | 1.94 | 3.53 | 0.242 | 3.92 | 4.1 | 4.33 | 1.69 | 3.57
TCATATAGGCAAATGCTAGGTGAAAGTCCGATCT | 0.729 | 0.526 | -0.00307 | 0.0683 | -0.278 | 0.735 | 0.411 | 1.55 | 3.12 | 2.14
TCTATTAGTTGATGAGGGCAACCGAAACAGCGGA | 0.667 | 0.683 | 0.18 | 0.607 | 0.412 | 1.07 | 0.347 | 2 | 3.62 | 2.83
GCTGCTAGGTCAGGTTGGTCAGCCAACGGGTACG | 1.12 | 0.345 | -0.418 | 0.336 | -0.341 | 1.36 | 0.298 | 1.1 | -0.412 | 0.115
TGAATGAGGTAAAAGATCAGGGAACGTGGCGTCG | 0.359 | -0.0204 | -0.712 | -0.13 | -0.307 | 2.5 | 3.68 | 5.02 | 3.41 | 5.53
ATATGTAGGTAAAGGGTCATTCAGGTTGGTTCGC | 4.11 | 4.04 | 2.46 | 3.97 | 1.17 | 6.53 | 11.1 | 9.65 | 9.28 | 10.5
CCTACTGGGCCATCAGGTCACTGATATCAACGTT | 1.21 | 0.856 | 0.277 | 1.45 | -0.523 | 2.54 | 3.22 | 3.98 | 1.37 | 3.37
GCTGCTAGGTCAGGTTGGACAGCTAACGGGTACG | 1.1 | 0.591 | -0.119 | 0.0809 | -0.346 | 1.2 | 0.798 | 0.804 | -0.236 | -0.0943
TCTATTAGCTGATTAGGGCAACCGAAACAGCGGA | 0.113 | -0.201 | -0.333 | -0.12 | -0.075 | 0.627 | -0.00749 | 1.41 | 2.86 | 2.13
TCGAGTAGGTTACCAATGCGGCATTCAGCTTTCT | 0.106 | 0.532 | -0.94 | 0.215 | -0.704 | 0.883 | 0.206 | 1.1 | 1.23 | 1.24
AGTCAAAGTTCACTAGGTAACGTCAGATTCAGCT | 4.66 | 4.88 | 2.92 | 2.84 | 0.994 | 4.68 | 6.81 | 6.74 | 4.13 | 5.98
TATACAGAGTCAAAGGCCAGAGTACGAATGTCGA | 0.1 | 0.487 | 0.0394 | 0.0721 | 0.0425 | 1.1 | 2.17 | 2.98 | 1.53 | 2.73
CGAACTAGGTCAGAACAGGACAGGGAAGGATGAT | 1.5 | 1.01 | 0.0984 | 0.515 | -0.138 | 3.4 | 5.45 | 4.61 | 1.99 | 3.65
TAGCCTAGGTCTTGGGCCAGTATACCACGCGAAC | -0.302 | -0.359 | -0.58 | -0.334 | -0.384 | -0.242 | 0.0651 | -0.286 | -0.619 | -0.51
CCTTACGGGGCACGAGGTTATAGCACGACGAGCG | 0.567 | 0.879 | -0.304 | 0.509 | -0.823 | 2.26 | 2.22 | 2.19 | 0.265 | 1.49
CCTCGCAGGCCAGGGTCACTCAAGCATTTCGCTT | 2.11 | 1.69 | -0.251 | 2.06 | -0.654 | 3.01 | 0.19 | 1.04 | -0.771 | 0.0823
CTCGAAAGGTCGGTTGAGGTGAATATACGGATAA | 2.5 | 2.04 | 0.0954 | 1.76 | 0.0541 | 3.15 | 0.944 | 1.6 | 0.365 | 1.15
